Data: PubChem BioAssay (NCI)
Compounds without any hit were thinned out: in the full panel of roughly 83,000, 20% have a hit.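 Note: values are percent growth. 100 is the growth of untreated cells, values between 100 and 0 indicate rising inhibition; between -100 and 0 indicates cell death.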 Values without a mark were called inactive. Calls of active or inactive are those of the source. Rule for the calls: active = growth percent below 10; inactive = the rest.

System: SF-268 CNS
Experiment: NCI-60 one-dose screen, 48 h (100 = growth as untreated, 0 = no growth, -100 = all killed)
Details: 10 µM unless noted

| SMILES | growth |
| --- | --- |
| O=C(Nc1ccc(NC(=O)c2cc(=O)[nH]c3ccccc23)cc1)Nc1cccc(C(F)(F)F)c1 | 50.7% |
| CCN(CC)CCCN1C(=O)c2c(c(C)c3c(oc4cc(O)ccc43)c2C)C1=O | -41.4% (active) |
| COc1cc(OC)cc(C2=C3CC[C@@H]4[C@H](CC[C@]5(C)C(=O)CC[C@@H]45)C3=CC3C(O)c4cccnc4N4C(=O)COC234)c1 (stereo not given in full) | 92.8% |
| Oc1ccc(CN2CCC(N3CCCCC3)CC2)c2cccnc12 | 38.9% |
| CN(C)CC(=O)Nc1ccc2ncnc(Nc3ccc(Oc4cccc(C(F)(F)F)c4)c(Cl)c3)c2c1 | 61.3% |

System: SF-295 CNS
Experiment: as above
Details: 10 µM unless noted

| SMILES | growth |
| --- | --- |
| COC(=O)c1ccc2c(c1)C(=O)c1c-2n(CCCN)c(=O)c2cc([N+](=O)[O-])ccc12 | -77.4% (active) |
| O=C(Nn1c2c(sc1=Nc1ccccc1)C(=O)c1ccccc1C2=O)c1cc2ccc1CCc1ccc(cc1)CC2 | 87.8% |
| O=C(CN1C(=O)CCC1=O)Nc1ncc(Cc2ccc(F)cc2)s1 | 99.3% |
| Nc1ncnc2c1N=C(c1ccc(Cl)cc1)CC(c1ccc3c(c1)OCO3)N2 (stereo not given) | 128% |
| N#C/C(=C/c1ccc([N+](=O)[O-])cc1)n1nnc2cc(F)c(F)cc21 | 91.4% |
| COc1ccc(C(=O)Nc2ncc(Cc3ccc(F)cc3)s2)cc1 | 9.8% (active) |
| CCN1CCN(Cc2cn(CC(=O)Nc3ccc4c(ccn4Cc4ccccc4)c3)nn2)CC1 | 105% |
| CCOC(=O)C1=C(NC)OCC1=O | 106% |
| CC(=O)c1cc(O)c2ccccc2c1O | 108% |
| CC1(C)CC[C@]2(c3nnc(-c4ccncc4)o3)CC[C@H]3C(=CC[C@H]4[C@@]3(C)CC[C@H]3C(C)(C)C(=O)CC[C@]43C)[C@@H]2C1 | 89.7% |
| CC(C)(C)n1cc(-c2ccnc(NCCCNS(=O)(=O)c3ccc(F)cc3)c2)c(-c2cccc(F)c2)n1 | 74% |
| COc1cc(CNS(=O)(=O)c2ccc(C)cc2)ccc1OCc1cn(-c2ccc(Br)cc2)nn1 | 97.2% |
| Cc1ccc(-c2csc(NC(=O)CN3CCN(c4cc5c(cc4F)c(=O)c(C(=O)O)cn5C4CC4)CC3)n2)cc1 | -2.97% (active) |
| CCCCCCCCCCCCCCCCCCOc1ccccc1CC(=O)OCC[N+]1(C)CCCC1 | 58% |
| COc1ccc(-c2nc(/C=C3\SC(=NCc4ccccc4)NC3=O)c3ccccn23)cc1 | 17.5% |
| COc1ccc2c3c([nH]c2c1)C(=O)c1nc(C)ccc1C3=O | 45.8% |
| CN(CCOc1ccc(C#N)cc1)CCOc1ccc(C#N)cc1 | 483% |
| CCN1C(=O)N(CC)C2C1NN=c1s/c(=C\c3cccc([N+](=O)[O-])c3)c(=O)n12 (stereo not given) | 15% |
| O=C(CCCCCCN1CC(=O)N2[C@H](c3cc(Br)cs3)c3[nH]c4ccccc4c3C[C@H]2C1=O)NO | 45.8% |
| Cc1ccc(/C=C2\CN(C(=O)OC(C)(C)C)C/C(=C\c3ccc(C)cc3)C2=O)cc1 | 89.9% |
| CN(C)CCNC(=O)c1cccc(-c2cnc3ccc(-c4ccc5c(c4)OCO5)nn23)c1 | 106% |
| Cn1c(=O)c2c(nc(NC3=NS(=O)(=O)c4ccccc43)n2CC(=O)N2CCc3ccccc32)n(C)c1=O | 105% |
| Cc1ccc(NC(=S)NNC(=S)NNc2ccccc2)cc1C | 109% |
| C=CCn1c(SCC(=O)Nc2ccc(C(=O)/C=C/c3cc4cc(OC)ccc4nc3Cl)cc2)nnc1-c1ccc(Br)cc1 | 92.1% |
| CCCC(=O)NC(c1ccc2c(c1)OCO2)c1ccc2cccnc2c1O (stereo not given) | 13.9% |
| c1ccc(C2=NN[C@H](c3cn(-c4ccccc4)nc3-c3ccccc3)C2)cc1 | -23.8% (active) |
| C[C@@H]1CCC[C@H]1CC(N)C(=O)O (stereo not given in full) | 106% |
| O=C1c2cccnc2C(=O)c2c1c(C(=O)NCCCN1CCCCC1)c1ccccn21 | -13.6% (active) |
| CCCCCCCCn1ccc2cc(NC(=O)Cn3cc(CN4CCCCC4)nn3)ccc21 | -66.5% (active) |
| COC(C(=O)[C@@H](O)[C@@H](C)O)[C@@H]1Cc2cc3cc(O[C@H]4C[C@@H](O[C@H]5C[C@@H](O)[C@H](O)C(C)O5)[C@H](O)C(C)O4)c(C)c(O)c3c(O)c2C(=O)[C@H]1O[C@H]1C[C@@H](O[C@H]2C[C@@H](O[C@H]3C[C@@H](O)[C@H](OC)C(C)O3)[C@@H](O)C(C)O2)[C@H](O)C(C)O1 (stereo not given in full) | 8.2% (active) |
